An excerpt weighted towards active compounds, which were near 18% of everything screened.
TDP1 inh – qHTS Assay for Inhibitors of Tyrosyl-DNA Phosphodiesterase (TDP1). hit rate 0.28% among 350,000. Tyrosyl-DNA phosphodiesterase 1 (Homo sapiens), Q9NUW8. Potency, µM (top dose mostly 130 µM), for the others: top-dose activity change, negative = inhibition, most hits filed as inhibitors. recombinant TDP1, AlphaScreen DNA substrate cleavage; further: potency means the concentration at half of the fitted maximal effect; on the % scale 0 is the no-effect control and ±100 the full control effect; nearly all actives have a fitted effect of over 40% in size
Target sequence (Q9NUW8 whole entry, looked up): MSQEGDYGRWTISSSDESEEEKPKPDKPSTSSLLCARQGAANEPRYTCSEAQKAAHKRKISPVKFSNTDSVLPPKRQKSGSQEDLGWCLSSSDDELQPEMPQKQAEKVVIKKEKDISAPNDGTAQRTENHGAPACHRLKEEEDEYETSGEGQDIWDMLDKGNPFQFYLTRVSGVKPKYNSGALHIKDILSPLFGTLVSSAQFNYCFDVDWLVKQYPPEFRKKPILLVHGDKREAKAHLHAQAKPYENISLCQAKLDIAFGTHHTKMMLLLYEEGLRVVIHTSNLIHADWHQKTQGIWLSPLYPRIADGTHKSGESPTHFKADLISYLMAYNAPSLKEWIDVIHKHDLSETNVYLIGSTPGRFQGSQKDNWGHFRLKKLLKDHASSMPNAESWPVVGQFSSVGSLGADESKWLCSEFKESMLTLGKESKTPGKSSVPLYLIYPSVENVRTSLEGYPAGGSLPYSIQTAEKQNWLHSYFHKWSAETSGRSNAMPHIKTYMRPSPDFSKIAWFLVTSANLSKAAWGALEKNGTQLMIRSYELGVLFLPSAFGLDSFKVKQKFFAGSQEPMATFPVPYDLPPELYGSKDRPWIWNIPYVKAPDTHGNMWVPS
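Recombinant human Tdp1 (E. coli-expressed, 1 nM final) preincubated with compounds 15 min at room temperature, then 5'-biotin/3'-phosphotyrosine-FITC DNA substrate (15 nM final) added for 5 min. AlphaScreen beads (10 ug/ml final) added 10 min; cleavage lowers signal.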
TGFb inhibitor – qHTS for Inhibitors of TGF-b | HepG2 CAGA-GFP TGF-b/SMAD3 reporter, GFP fluorescence, 18 h; TGF-beta stimulated, 500 pg/mL final | Potency, µM (top dose mostly 46.1 µM), inactives show at the top dose activity, negative = inhibition, actives largely listed as inhibitors | hit rate 1.2% among 410,000; further: potency means the concentration at half of the fitted maximal effect; on the % scale 0 is the no-effect control and ±100 the full control effect; nearly all actives have a fitted effect of over 65% in size
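Inhibition was scored as loss of TGF-beta-induced (500 pg/mL final, 18 hours, 37 degrees C) GFP in HEPG2 cells carrying a CAGA-GFP reporter, in DMEM with 1% FBS. Well GFP was summed per cell; Activity was normalised to unstimulated and stimulated DMSO wells, then concentration-response fitting.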
HepG2 viability – qHTS for Inhibitors of TGF-b: Cytotox Counterscreen; HepG2 CAGA-GFP viability, ATP luminescence, 18 h; Potency, µM (highest dose often 46.1 µM), inactives show at the highest dose activity change, negative = cytotoxicity, hits mostly cytotoxic; hit rate 0.76% among 410,000; further: potency means the concentration at half of the fitted maximal effect
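CellTiter-Glo luminescence gave cytotoxicity after 18 hours at 37 degrees C. The cells were HepG2 CAGA-GFP in 1% FBS DMEM, stimulated with 500 pg/mL TGF-beta after compound addition. %Activity was normalised to no-cell wells (complete cell-killing) and DMSO (no toxicity), and curves were fitted and classified.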
DT40 TDP1 CPT – qHTS for Inhibitors of human tyrosyl-DNA phosphodiesterase 1 (TDP1): qHTS in cells in presence of CPT; chicken DT40 Tdp1-/-;hTDP1 cells + 20 nM CPT, ATP luminescence, 48 h; Potency, µM (titrated, usually from 46.2 µM), without a hit: at the top dose activity change, negative = growth inhibition, hits mostly inhibitors; hit rate 12% among 420,000; AID 686979, 2013; further: potency means the concentration at half of the fitted maximal effect; on the % scale 0 is the no-effect control and ±100 the full control effect; nearly all actives have a fitted effect of over 55% in size
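Chicken DT40 Tdp1-/- cells complemented with human TDP1, 400 cells/well, exposed to compounds plus 20 nM camptothecin for at least 48 h at 37 C; viability read as ATP content by CellTiter-Glo luminescence.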
TDP1 cell noCPT – qHTS for Inhibitors of human tyrosyl-DNA phosphodiesterase 1 (TDP1): qHTS in cells in absence of CPT; DT40 Tdp1-/- hTDP1 cells, no CPT, ATP luminescence, 48 h; Potency, µM (doses to about 46.2 µM), without a hit: top-dose activity change, negative = growth inhibition, hits mostly inhibitors; hit rate 15% among 420,000; AID 686978, 2013; further: potency means the concentration at half of the fitted maximal effect; on the % scale 0 is the no-effect control and ±100 the full control effect; nearly all actives have a fitted effect of over 55% in size
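Seeded 400 DT40-hTDP1 cells/well (vehicle DMSO, no 20 nM CPT); pinned compounds; ≥48 hr at 37 °C; CellTiter-Glo luminescence as viability measure.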
IL-1B inflam inh – qHTS for Inhibitors of Inflammasome Signaling: IL-1-beta AlphaLISA Primary Screen; THP-1 LPS/ATP IL-1B secretion, AlphaLISA, 16 h; active compounds read low; activity change, % at 57.5 µM; hit rate 4.7% among 360,000; in the data active means activity change below about -50%; inconclusive means mostly about -30% to -49%; further: on the % scale 0 is the no-effect control and ±100 the full control effect
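Secreted IL-1B measured by AlphaLISA bead assay after 16 h compound exposure of THP-1 cells; compounds (final up to 57.5 uM) added 1 h before LPS (250 ng/mL) and ATP (1.25 mM) stimulation; lower signal means less secretion.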
Active calls of the source: *; u = inconclusive; x = no result shown; [ ] = another dose, or the depositor's remark. Unless noted, the call rests on the fitted dose curve; in most records, active means well fitted curve in the direction sought with a large enough effect; inconclusive means small, poorly fitted or top-dose-only effect, or another doubt; inactive means no such curve, though single readings can be large; an effect the other way counts as inactive or inconclusive.

SMILES	TDP1 inh	TGFb inhibitor	HepG2 viability	DT40 TDP1 CPT	TDP1 cell noCPT	IL-1B inflam inh
CC(=O)Nc1ccc(OCC(O)Cn2c3ccccc3c3ccccc32)cc1 (configuration not stated)	5%	u	-16%	u	u	-21
O=C1NC[C@@H](c2ccccc2)OC(=O)[C@H](Cc2ccc(F)cc2)C/C=C\C[C@@H]1CC(=O)N(CCO)Cc1ccccc1	1%	u	-4%	u	23µM*	u
CN(C)CCCNC(=O)C[C@H]1C[C@H](C(=O)N2CCCCC2)[C@@]2(CCc3ccccc3)c3[nH]c4cc(-c5ccco5)ccc4c3CCN2C1=O	4%[56.1 µM]	u	14µM*	u	u	-8
Cn1c(=O)c2c(-c3ccccc3)n(-c3ccc(N)cc3)cc2n(C)c1=O	x	-18%	-14%	u	15µM*	5
Cc1ccc(Nc2nc(N)nc(CN3CCc4ccccc4C3)n2)cc1	7%	0%	-22%	18µM*	u	u
CC(=O)Nc1cc(-c2ccccc2)cn2c(-c3ccc(F)c(Cl)c3)cnc12	x	-9%	-38%	23µM*	u	-12
CC(C)C[C@@H](CC(=O)N[C@@H](CCCN)CC(=O)N[C@@H]1CCCC[C@H]1C(=O)N[C@H](CC(=O)N[C@@H](CCC(=O)O)CC(=O)O)Cc1c[nH]c2ccccc12)NC(=O)[C@@H]1CCCC[C@H]1N	2%	x	x	x	x	x
N=c1c(C(=O)NC2CCCCC2)cc2c(=O)n3ccccc3nc2n1CCc1ccccc1	13%	1%	-15%	u	21µM*	40
Nc1ccc(C(=O)O)cc1	11%	-4%	-16%	0%	u	33
O=c1c(Cl)c(N/N=C/c2ccc(Cl)cc2)cnn1-c1ccccc1	-6%	u	14µM*	u	u	6
CCC1CN(CC(=O)NC(C)CO)Cc2cc(OC)ccc2O1 (configuration not stated)	x	x	x	14%[9.04 µM]	-8%	x
CCOC(=O)N1CCN(C(=O)C[C@@H]2C[C@@]3(C(=O)OCC)CCC=C3N(Cc3ccc(Cl)cc3Cl)C2=O)CC1	x	x	x	18µM*	15µM*	0
Cc1nc2ccccc2n1CC(O)Cn1c(C(F)(F)F)nc2ccccc21 (configuration not stated)	2%	u	-4%	-19%	u	34
O=C(NCCc1nnc2n1CCN(CC1CC=CCC1)CC2)c1ccc(F)cc1 (configuration not stated)	x	x	x	0%	-6%	x
CCn1c(=O)c2cc(C(=O)N(C)CC(OC)OC)sc2c2ccccc21	x	4%	-39%	u	u	11
O=C(NC1CC1)C1=C[C@H](c2ccc(Br)cc2)C[C@H](OCc2ccc(CO)cc2)O1	0%	u	-2%	23µM*	15µM*	-26
CCc1nc2c(OCCOc3ccccc3)cccn2c1N(C)C(=O)c1ccc(C)cc1	x	-1%	-18%	u	u	0
O=C(CCN1CCc2ccccc2C1)c1ccc2c(c1)OCCO2	-3%	u	7.1µM*	5.8µM*	3.7µM*	0
Cc1cc(NCc2ccccn2)nc2ccccc12	5%	6%	3%	-15%	-15%	13
CC1CCN(CCOc2ccc(Cl)c(Cl)c2)CC1	0%	u	-21%	1%	-8%	-20
C=C1C(=O)O[C@@H]2[C@H]3O[C@]3(C)CC/C=C(\C)CC[C@@H]12	7%	13µM*	13µM*	4.6µM*	5.2µM*	-110*
COc1ccc(-c2noc(CCC(=O)NCCCN3CCN(c4ccccc4F)CC3)n2)cc1	3%	-28%	-22%	23µM*	16µM*	-23
Cc1ccc(C)c(N2CCN(C(=O)c3ccc4c(c3)c(C)c(C)n4C)CC2)c1	11%	u	-16%	23µM*	16µM*	3
CCc1nc2ccc(C(=O)N3CCCCC3)cn2c1N(CCC(C)C)CCN(C)C	x	31%	-2%	-30%	-27%	-14
COc1ccc([N+](=O)[O-])cc1NC(=O)CSc1ccc2ccccc2c1	5%	-11%	-1%	23µM*	u	16
SMILES	TDP1 inh	TGFb inhibitor	HepG2 viability	DT40 TDP1 CPT	TDP1 cell noCPT	IL-1B inflam inh
O=C(/C=C/c1ccc(Cl)cc1Cl)N1CCN(c2ccc([N+](=O)[O-])c(N3CCOCC3)c2)CC1	3%	3%	-9%	u	23µM*	0
CC(=O)c1ccc(NS(=O)(=O)c2ccc(N/C=C/C(=O)c3ccc(F)cc3)cc2)cc1	-2%	u	-1%	u	u	21
O=C(O)CCCn1ccc2cc(S(=O)(=O)N3CCCC3)ccc21	3%	-3%	4%	-14%	27%	29
COc1ccc2[nH]cc(CCNC(=O)c3ccccc3Cl)c2c1	x	33%	7%	-3%	-12%	3
CCOC(=O)COc1c(-c2ccc(OC)cc2)oc2ccccc2c1=O	4%	-2%	-4%	u	u	11
CN(C)c1ccc(/C=C/c2cccc3ccccc23)cc1	x	-5%	-28%	-18%	u	x
CCC(CO)Oc1cc(NCc2ccccc2C(F)(F)F)c2ncn(C(C)C)c2c1 (configuration not stated)	10%	u	-18%	23µM*	16µM*	82
CC(=O)c1ccc(S(=O)(=O)NCCC(=O)OCC(=O)N2CCCC2=O)cc1	-9%	10%	7%	6%	-21%	13
CCOC(=O)N1CCN(S(=O)(=O)c2ccc(OC)c(C(=O)N3CCCCC3)c2)CC1	11%	-1%	8%	2%	u	52
Cc1ccc(Cl)cc1N1CCN(C(=O)c2ccc3c(c2)N(Cc2ccccc2)CCS3)CC1	1%	-10%	-7%	16µM*	23µM*	x
CCC(=O)NC(c1ccc(C)s1)c1cc(Cl)c2cccnc2c1O (configuration not stated)	0%	x	x	x	x	x
CC(C)(C)c1cc(NCc2ccccn2)n2ncc(-c3ccccc3)c2n1	7%	14µM*	-32%	2.6µM*	4.6µM*	0

Screens deposited in PubChem BioAssay by National Center for Advancing Translational Sciences (NCATS).
